Experimental data taken from PubChem BioAssay AID1159580 (chemical genetic matrix, 2015).
In all, about 5,500 compounds went through this assay and about 2,000 (36%) were called active. About 18% were inconclusive and are not listed. Rule as the data show it: active = normalized growth mostly below about 0.91 (no sharp cut-off); inconclusive = no clear call, values can overlap the other calls; inactive = mostly above about 0.92. This is one part of the list.

Test: chemical genetic growth profiling, strain panel (AID 1159580);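 also: tested at 20 µM; growth read once vehicle control cultures reached saturation at 30 °C; 1 = growth at the plate median or of vehicle wells; lower values mean less growth of the strain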
Conditions: growth OD

Measured: normalized growth

CN(C)CCCO[C@H]1[C@@H](C(O)CO)OC2OC(C)(C)O[C@@H]21 (some centres not stated)
active: S. cerevisiae deletion strains, locus YKR001C, strain vps1, hits give low values 0.867 | S. cerevisiae deletion strains, locus YLR418C, strain cdc73, hits give low values 0.748 | S. cerevisiae deletion strains, locus YMR223W, strain ubp8, hits give low values 0.902 | S. cerevisiae deletion strains, locus YNL307C, strain MCK1, hits give low values 0.871 | S. cerevisiae deletion strains, locus YOR184W, strain ser1, hits give low values 0.872
inactive: S. cerevisiae deletion strains, locus YJR075W, strain HOC1, hits give low values 0.981 | S. cerevisiae deletion strains, locus YKL009W, strain mrt4, hits give low values 0.988 | S. cerevisiae deletion strains, locus YKL068W, hits give low values 0.99 | S. cerevisiae deletion strains, locus YKL085W, strain MDH1 (second series), hits give low values 1.01 | S. cerevisiae deletion strains, locus YKL085W, strain MDH1, hits give low values 1.01 | S. cerevisiae deletion strains, locus YKL160W, strain elf1, hits give low values 0.975 | S. cerevisiae deletion strains, locus YKL190W, strain CNB1, hits give low values 0.97 | S. cerevisiae deletion strains, locus YKR026C, strain gcn3, hits give low values 0.991 | S. cerevisiae deletion strains, locus YKR091W, strain srl3, hits give low values 0.98 | S. cerevisiae deletion strains, locus YLL001W, strain dnm1, hits give low values 0.94 | S. cerevisiae deletion strains, locus YLL026W, hits give low values 0.985 | S. cerevisiae deletion strains, locus YLL041C, strain sdh2, hits give low values 0.993 | S. cerevisiae deletion strains, locus YLR027C, strain aat2, hits give low values 0.997 | S. cerevisiae deletion strains, locus YLR039C, strain RIC1, hits give low values 0.993 | S. cerevisiae deletion strains, locus YLR058C, strain SHM2, hits give low values 0.985 | S. cerevisiae deletion strains, locus YLR102C, strain apc9, hits give low values 0.988 | S. cerevisiae deletion strains, locus YLR113W, strain HOG1, hits give low values 0.985 | S. cerevisiae deletion strains, locus YLR221C, strain rsa3, hits give low values 0.957 | S. cerevisiae deletion strains, locus YLR258W, strain gsy2, hits give low values 0.998 | S. cerevisiae deletion strains, locus YLR262C, strain YPT6 (second series), hits give low values 0.978 | S. cerevisiae deletion strains, locus YLR262C, strain YPT6, hits give low values 1.04 | S. cerevisiae deletion strains, locus YLR268W, strain sec22, hits give low values 0.945 | S. cerevisiae deletion strains, locus YLR320W, strain mms22, hits give low values 0.963 | S. cerevisiae deletion strains, locus YLR330W, strain CHS5, hits give low values 0.995 | S. cerevisiae deletion strains, locus YLR342W, strain FKS1 (second series), hits give low values 0.896 | S. cerevisiae deletion strains, locus YLR342W, strain FKS1, hits give low values 0.985 | S. cerevisiae deletion strains, locus YLR357W, strain rsc2, hits give low values 0.955 | S. cerevisiae deletion strains, locus YLR370C, strain arc18, hits give low values 0.977 | S. cerevisiae deletion strains, locus YLR371W, strain rom2, hits give low values 0.993 | S. cerevisiae deletion strains, locus YLR384C, strain iki3, hits give low values 0.972 | S. cerevisiae deletion strains, locus YML016C, strain PPZ1, hits give low values 0.979 | S. cerevisiae deletion strains, locus YML032C, strain rad52, hits give low values 0.945 | S. cerevisiae deletion strains, locus YML120C, strain ndi1, hits give low values 0.964 | S. cerevisiae deletion strains, locus YML124C, strain tub3, hits give low values 0.98 | S. cerevisiae deletion strains, locus YMR058W, strain fet3, hits give low values 0.975 | S. cerevisiae deletion strains, locus YMR078C, strain ctf18, hits give low values 0.969 | S. cerevisiae deletion strains, locus YMR125W, strain sto1, hits give low values 0.978 | S. cerevisiae deletion strains, locus YMR129W, hits give low values 0.993 | S. cerevisiae deletion strains, locus YMR205C, strain PFK2, hits give low values 0.961 | S. cerevisiae deletion strains, locus YMR231W, strain pep5, hits give low values 0.991 | S. cerevisiae deletion strains, locus YMR263W, strain SAP30, hits give low values 0.942 | S. cerevisiae deletion strains, locus YMR307W, strain GAS1, hits give low values 0.937 | S. cerevisiae deletion strains, locus YNL067W, strain RPL9B, hits give low values 0.974 | S. cerevisiae deletion strains, locus YNL071W, strain lat1, hits give low values 1.06 | S. cerevisiae deletion strains, locus YNL128W, strain TEP1, hits give low values 1 | S. cerevisiae deletion strains, locus YNL153C, strain GIM3, hits give low values 0.953 | S. cerevisiae deletion strains, locus YNL183C, strain NPR1, hits give low values 0.945 | S. cerevisiae deletion strains, locus YNL209W, strain ssb2, hits give low values 0.999 | S. cerevisiae deletion strains, locus YNL233W, strain BNI4, hits give low values 0.917 | S. cerevisiae deletion strains, locus YNL248C, strain rpa49, hits give low values 0.983 | S. cerevisiae deletion strains, locus YNL250W, strain rad50, hits give low values 0.936 | S. cerevisiae deletion strains, locus YNL271C, strain bni1, hits give low values 0.983 | S. cerevisiae deletion strains, locus YNL298W, strain CLA4, hits give low values 0.974 | S. cerevisiae deletion strains, locus YNL322C, strain KRE1 (second series), hits give low values 0.968 | S. cerevisiae deletion strains, locus YNL322C, strain KRE1, hits give low values 0.991 | S. cerevisiae deletion strains, locus YNR049C, strain mso1, hits give low values 0.971 | S. cerevisiae deletion strains, locus YNR052C, strain pop2, hits give low values 0.987 | S. cerevisiae deletion strains, locus YOL006C, strain TOP1, hits give low values 0.876 | S. cerevisiae deletion strains, locus YOL012C, strain htz1 0.444 | S. cerevisiae deletion strains, locus YOL147C, strain pex11, hits give low values 0.991 | S. cerevisiae deletion strains, locus YOR001W, strain rrp6, hits give low values 1.01 | S. cerevisiae deletion strains, locus YOR061W, strain CKA2, hits give low values 0.995 | S. cerevisiae deletion strains, locus YOR069W, strain VPS5, hits give low values 0.984 | S. cerevisiae deletion strains, locus YOR070C, strain gyp1, hits give low values 0.99 | S. cerevisiae deletion strains, locus YOR080W, strain dia2, hits give low values 0.968 | S. cerevisiae deletion strains, locus YOR083W, strain WHI5, hits give low values 0.953 | S. cerevisiae deletion strains, locus YOR106W, strain vam3, hits give low values 0.926 | S. cerevisiae deletion strains, locus YOR136W, strain idh2, hits give low values 0.966 | S. cerevisiae deletion strains, locus YOR144C, strain elg1, hits give low values 0.992 | S. cerevisiae deletion strains, locus YOR231W, strain MKK1, hits give low values 0.97 | S. cerevisiae deletion strains, locus YOR265W, strain rbl2, hits give low values 0.993 | S. cerevisiae deletion strains, locus YOR270C, strain vph1, hits give low values 0.925 | S. cerevisiae deletion strains, locus YOR290C, strain snf2, hits give low values 0.964 | S. cerevisiae deletion strains, locus YOR316C, strain cot1, hits give low values 0.988 | S. cerevisiae deletion strains, locus YPL051W, strain arl3, hits give low values 0.985 | S. cerevisiae deletion strains, locus YPL055C, strain LGE1, hits give low values 0.954 | S. cerevisiae deletion strains, locus YPL078C, strain atp4, hits give low values 0.973 | S. cerevisiae deletion strains, locus YPL106C, strain sse1, hits give low values 0.96 | S. cerevisiae deletion strains, locus YPL240C, strain hsp82, hits give low values 0.985 | S. cerevisiae deletion strains, locus YPL241C, strain CIN2, hits give low values 0.987 | S. cerevisiae deletion strains, locus YPL256C, strain CLN2, hits give low values 0.971 | S. cerevisiae deletion strains, locus YPR119W, strain clb2, hits give low values 0.992 | S. cerevisiae deletion strains, locus YPR141C, strain kar3, hits give low values 0.99 | S. cerevisiae deletion strains, locus YPR163C, strain tif3, hits give low values 0.986 | S. cerevisiae deletion strains, locus YPR167C, strain met16, hits give low values 0.992 | S. cerevisiae deletion strains, strain wtn01, hits give low values 0.922 | S. cerevisiae strains, strain wild type, hits give low values 0.909
